In PubChem BioAssay AID1224854 (National Center for Advancing Translational Sciences (NCATS), 2016):
Records with an inconclusive call do not appear. Unmarked numbers belong to inactive results. Active and inactive are the calls of the source. Calls follow the shape of the dose curve; as a rule, active = well fitted activation curve with a large enough effect; inconclusive = small, poorly fitted or top-dose-only effect; inactive = flat fitted curve, though single readings scatter.

Assay: Cell viability assay for measurement of the protective activity of small molecules against cell death caused by Zika virus infection in human astrocytoma cells
Conditions: SNB-19 Zika virus cytoprotection, ATP luminescence, 72 h; series mostly up to 46.1 µM; protection from virus-induced cell death: at the top concentration
Excerpt: National Center for Advancing Translational Sciences [NCATS] Johns Hopkins University School of Medicine Florida State University Assay Overview: Zika virus infection causes cell death in certain cell types including human neural progenitor cells (hNPCs), astrocytes, and astrocytoma cell line (SNB-19). This cell viability assay measures the ATP content (level) in human astrocytoma cells (SNB-19) using a luminescence readout that is proportional to viable cell numbers. Decrease in the luminescence signal after Zika virus infection indicates the cell death caused by Zika virus. Small molecule inhibitors […] the decreased luminescence signal after Zika virus infection, indicating the protective effect of that small molecule on the cell death caused by Zika virus infection. This observed protective effect of small molecules against Zika virus induced cell death may result from inhibition of virus replication or cellular response to the virus infection.
Assay Protocol Summary: The medium for SNB-19 cells is composed of RPMI 1640 (ATCC, Cat.# 30-2001), 10% fetal bovine serum (FBS) (GE healthcare Life Sciences, Cat.# SH30071.03), and 1% Pen/Strep (Gibco, Cat.# 15140-122). The ATP content assay kit (PerkinElmer, Cat.# 6016731) was used to determine cell viability. The reagent was reconstituted and prepared as described by the manufacturer. Cells were seeded in 384- or 1536-well assay plates and cultured at 37 C with 5% CO2 for 16 to 20 hours. The typical cell seeding density in the 1536-well plate assay is 250 cells/well in 3ul medium for SNB-19 cells in tissue culture treated plates. Compounds were added to cells and incubated for one hour before addition of ZIKV solution to cells (2 FFU/cell). After incubation at 37 C with 5% CO2 for 72 hours, the reagent mixture of the ATP content assay kit was added to each well, followed by incubation at room temperature for 10 minutes. The luminescence intensity of the assay plates was measured using a ViewLux plate reader (PerkinElmer). […] The percentage inhibitions of the decreased cell viability by small molecule inhibitors were then calculated.
For `O=C1CCC[C@@H]2[C@H]3CCCN4CCC[C@@H](CN12)[C@@H]34`, the “protection from virus-induced cell death” value was 3.58%. For `O=C(Nc1ccc(Br)cc1)c1cc(Br)cc(Br)c1O`, the “protection from virus-induced cell death” value was -11.1%. For `S=C(SSC(=S)N1CCCCC1)N1CCCCC1`, the Potency was 17300 nM (active). In the case of `CC(=C(CCOC(=O)C(C)C)SSC(CCOC(=O)C(C)C)=C(C)N(C=O)Cc1cnc(C)nc1N)N(C=O)Cc1cnc(C)nc1N`, the “protection from virus-induced cell death” value is reported as 3.38%. With `CN1CC(=O)N2C(Cc3c([nH]c4ccccc34)[C@H]2c2ccc3c(c2)OCO3)C1=O` (stereo partly drawn) the “protection from virus-induced cell death” value was 2.24%. With `Cc1ccc([N+](=O)[O-])[c]2c1[O][Hg]2` the “protection from virus-induced cell death” value was -16.5%. For `COP(=S)(OC)SCN1C(=O)c2ccccc2C1=O`, the “protection from virus-induced cell death” value was -5.99%. For `COc1cccc2c1C(=O)c1c(O)c3c(c(O)c1C2=O)C[C@@](O)(C(=O)CO)CC3OC1CC(N2CCOC(OC)C2)C(O)C(C)O1` (stereo partly drawn), the Potency was 388 nM (active). With `O=c1c2ccccc2[se]n1-c1ccccc1` the “protection from virus-induced cell death” value was -0.214%. In the case of `O=S(=O)(CC1CS1)c1ccc(Oc2ccccc2)cc1` (stereo not drawn), the “protection from virus-induced cell death” value is reported as 11.2%. In the case of `CC(C)[C@H]1C(=O)N[C@H](CO)Cc2c[nH]c3cccc(c23)N1C`, the Potency is reported as 2450 nM (active). For `CN1CC[C@@]2(C)c3cc(OC(=O)Nc4ccccc4)ccc3N(C)[C@@H]12`, the “protection from virus-induced cell death” value was 14.1%. For `CC(C)N[C@@H]1CCn2c(=O)[nH]c3cccc(c32)[C@@H]1O`, the “protection from virus-induced cell death” value was -8.11%.
